PrPC TRFRET: inhibitors of human cell surface prion protein PrPC, primary screen, cell-based, TR-FRET. Major prion protein (Homo sapiens), P04156. TR-FRET read-out. inhibition, % at 13.8 µM. actives 0.43% (n = 370,000); in the data active = inhibition above about 24%; also: 0% = median of the test wells and 100% = reference compound wells
TcdB GH inh: TcdB glycohydrolase inhibitors, primary screen, biochemical, single point, plate reader; inhibition, % at 9.99 µM; TcdB glycohydrolase enzymatic assay; actives 0.24% (n = 350,000); Toxin B (Clostridioides difficile), P18177; AID 652162, 2013; in the data active = inhibition above about 10%
DUSP3 inh: VHR1 phosphatase inhibitors, primary screen, biochemical, absorbance, uHTS; recombinant VHR phosphatase, pNPP absorbance; inhibition, % at 13.3 µM; actives 0.52% (n = 290,000); AID 1654, 2009; in the data active = inhibition above about 50%
PrPC confirm: confirmation of inhibitors of cell surface human prion protein, confirmation, cell-based, TR-FRET. inhibition, % at 13.8 µM. cell surface PrPC level. shares compounds with PrPC TRFRET. actives 65% (n = 1,500); in the data active = inhibition above about 25%
LD9 cytotox: cytotoxicity in LD9 cells, cytotoxicity control for cell surface PrPc inhibitor project, cell-based, luminescence, high throughput. inhibition, % at 13.8 µM. actives 29% (n = 1,500). shares compounds with PrPC TRFRET. luminescence viability. AID 743201, 2013; in the data active = inhibition above about 9.5%
Starred values were filed as active, the others as inactive; / = no result shown. This is a sample that favours compounds with a hit; in the whole collection about 0.82% have one here.

SMILES	PrPC TRFRET	TcdB GH inh	DUSP3 inh	PrPC confirm	LD9 cytotox
C[C@@H]1CN([C@H](C)CO)C(=O)Cc2cc(N(C)C)ccc2O[C@@H]1CN(C)S(=O)(=O)c1cccs1	/	-0.5	/	/	/
O=C(NNC(=S)NCc1ccccc1)c1cccnc1	3.2	-0.2	-2.7	/	/
Cc1ccc(S(=O)(=O)NCCCNS(C)(=O)=O)cc1	0.0	3.2	2.6	/	/
Cc1cc(C)c(S(=O)(=O)NCc2ccc3c(c2)cc(C)n3C)c(C)c1	39.1*	0.5	6.6	43.4*	-2.0
Cc1cc(SC2CCOC2=O)nc2ccccc12 (configuration not stated)	-0.1	1.3	8.3	/	/
CC(=O)N(C)C[C@H]1Oc2cc(/C=C/c3ccccc3)ccc2S(=O)(=O)N([C@H](C)CO)C[C@H]1C	/	0.9	/	/	/
O=C(c1cccc(F)c1)N1CCCCN2[C@@H](CO)[C@H](c3ccc(/C=C/c4ccccc4)cc3)[C@@H]2C1	/	1.6	/	/	/
O=C(Nc1ccc2c(c1)OCO2)c1ccc(Br)c(S(=O)(=O)N2CCCC2)c1	24.6*	/	16.1	21.2	6.9
CN1CCN(C(=O)C2CCN(c3ncnc4c3nc3n4CCCCC3)CC2)CC1	7.2	3.8	10.8	/	/
Cc1ccc(NNC(=O)c2cc(C)on2)c(C)c1	12.1	-4.9	17.0	/	/
Cc1cc(Br)cn2c(Cc3ccccc3)c(-c3ccco3)nc12	35.5*	-1.2	/	50.3*	-2.8
COc1ccc2c(C)c(C(=O)O)oc2c1	28.5*	/	14.0	30.0*	-1.3
COc1ccc(Cn2c(-c3ccccc3C)nc3c(c(=O)c4ccccc4n3C)c2=O)cc1	52.8*	2.0	/	8.7	-1.3
CNC(=S)/N=C/NOCc1ccc(Cl)cc1Cl	35.9*	2.1	13.0	45.0*	35.0*
COc1ccc(S(=O)(=O)NC2CC(C)(C)NC(C)(C)C2)cc1	-5.4	1.4	-13.6	/	/
Cc1ccc(Cc2c(-c3ccco3)nc3ccc(Br)cn23)cc1	33.7*	3.8	/	57.4*	-5.4
COC(=O)CSc1ncnc2scc(-c3ccccc3)c12	50.3*	-2.2	-12.6	67.0*	-1.4
CCC(=O)N1CCC2(CC1)CN[C@@H](CO)c1c2c2ccc(OC)cc2n1C	/	-0.4	/	/	/
COc1ccc2c3c(n(C)c2c1)[C@H](CO)N(Cc1ccccc1F)CC31CN(C(=O)C2CCCC2)C1	/	-0.2	/	/	/
COc1cccc2c(NCc3ccccc3)nc(-n3c(N)nc4ccccc43)nc12	70.0*	/	/	49.3*	98.2*
C[C@H]1CN([C@@H](C)CO)S(=O)(=O)c2ccc(C#Cc3ccncc3)cc2O[C@H]1CN(C)C(=O)C1CC1	/	4.7	/	/	/
Cc1noc(C)c1NC(=O)NCC[C@H]1CC[C@H](NC(=O)Cc2cccnc2)[C@@H](CO)O1	/	0.5	/	/	/
COC(=O)c1ccc(OC(=O)c2ccc(OC)c(OC)c2)c(OC)c1	0.1	/	29.9	/	/
CS(=O)(=O)c1ncc(Cl)c(C(=O)Nc2ccc3ccccc3c2)n1	84.0*	-3.9	16.6	77.4*	87.1*
O=C(Nc1cc(Cl)cc(Cl)c1)c1ccno1	-0.1	1.7	13.8	/	/
SMILES	PrPC TRFRET	TcdB GH inh	DUSP3 inh	PrPC confirm	LD9 cytotox
COc1ccccc1/C=N/NC(=O)CCSc1ccccc1	2.4	-0.6	1.2	/	/
CCC1CCCCN1S(=O)(=O)c1ccc(NC(=O)c2nc(S(C)(=O)=O)ncc2Cl)cc1 (configuration not stated)	79.0*	0.0	2.2	83.3*	96.9*
O=C(C[C@@H]1CC[C@H](NC(=O)C2CC2)[C@@H](CO)O1)Nc1ccccc1	/	0.1	/	/	/
CSc1nc2c(cc1C#N)CCC2	5.4	1.4	-11.3	/	/
NS(=O)(=O)c1ccc(NC(=O)CSc2ccc3ccccc3n2)cc1	36.2*	/	5.7	43.4*	-0.5
Cc1cccnc1NC(=S)NCCc1ccccc1	4.5	0.3	27.6	/	/
Cc1cc(C(=O)NNc2ccc(Cl)cc2)no1	30.9*	/	31.3	33.2*	-1.6
COc1cccc2sc(Nc3nnc(-c4cccs4)o3)nc12	4.4	/	32.8	/	/
O=C(NNC(=S)NC(=O)c1cccnc1)c1ccccc1	-2.9	/	33.8	/	/
CCCNC(=O)C[C@H]1CC[C@H]2[C@H](COc3ccc(NC(=O)c4cccc(OC)c4)cc3C(=O)N2C)O1	/	2.1	/	/	/
COc1ccc(N(C)S(=O)(=O)c2cccc(C(=O)NC3CCCCC3C)c2)cc1 (configuration not stated)	26.0*	-1.5	10.3	12.5	-3.8
CNC(=O)c1cc2c(s1)CCCCCC2	3.9	/	-0.1	/	/
CN1[C@@H]2Cn3c(ccc(/C=C/c4ccccc4)c3=O)[C@H]1[C@@H](C(=O)NC1CCCC1)[C@@H]2CO	/	0.4	/	/	/
CC1CC(C)CN(S(=O)(=O)N2CCCC(C(=O)NCCCN3CCCCC3C)C2)C1 (configuration not stated)	-1.6	0.5	1.6	/	/
Cc1noc(C)c1NC(=O)N(C)C[C@H]1Oc2ccc(NC(=O)Cc3cn(C)c4ccccc34)cc2CC(=O)N([C@@H](C)CO)C[C@H]1C	/	-0.8	/	/	/
Cc1csc(NC(=O)c2cc3c(s2)CCCC3)n1	26.2*	/	-5.9	20.5	6.7
C[C@@H]1CCCCO[C@H](CN(C)C(=O)Nc2ccccc2)[C@H](C)CN([C@H](C)CO)C(=O)c2cc(NC(=O)Nc3ccc(F)cc3)ccc2O1	/	-2.1	/	/	/
Cc1csc(NC(=O)c2cc3c(s2)CCCCC3)n1	25.3*	/	-8.0	16.0	0.9
COc1ccc(Br)cc1C(=O)Nc1ccc(C(=O)O)cc1	1.3	1.5	5.1	/	/
Cc1ccc(CNC(=O)C2CCC(CNS(=O)(=O)c3cccc4cccnc34)CC2)cc1 (configuration not stated)	7.2	0.1	17.8	/	/
C[C@@H]1CN([C@@H](C)CO)C(=O)Cc2cc(NC(=O)Cc3cn(C)c4ccccc34)ccc2O[C@H]1CN(C)Cc1ccc(-c2ccccc2)cc1	/	0.2	/	/	/
CN(Cc1ccco1)C(=O)C1CCCN(c2ncnc3c2nc2n3CCCCC2)C1 (configuration not stated)	0.4	0.5	27.4	/	/
Clc1c(CSc2nc3ccccc3o2)nc2ccccn12	6.7	/	0.0	/	/
Cc1ccc2c(c1)CC1(CN2C)C(=O)NC(=O)N(c2ccccc2C)C1=O (configuration not stated)	4.2	/	13.8	/	/
Cc1noc(C)c1NC(=O)Nc1ccc2c(c1)C(=O)N([C@H](C)CO)C[C@H](C)[C@H](CN(C)S(=O)(=O)c1ccccc1)OCCCC[C@H](C)O2	/	0.0	/	/	/
SMILES	PrPC TRFRET	TcdB GH inh	DUSP3 inh	PrPC confirm	LD9 cytotox
COc1cc2c(cc1OC)C(C)N(C(=O)c1cccs1)CC2 (configuration not stated)	-1.9	0.6	10.6	/	/
Cc1cc(NCCCn2ccnc2)n2nc(C)c(-c3ccc(Cl)cc3)c2n1	44.1*	/	3.7	1.9	9.7*
COCCNC(=O)C[C@H]1C[C@@H]2c3cc(NC(=O)C4CCC4)ccc3O[C@@H]2[C@@H](CO)O1	/	0.4	/	/	/
Cc1cccc(C(O)c2ncc(-c3ccc(C(F)(F)F)cc3)[nH]2)c1C (configuration not stated)	25.6*	-5.4	/	18.4	0.3
CCOc1ccccc1NC(=O)Nc1ccc(Cl)cc1	25.9*	2.4	41.9	12.7	-0.1
COc1ccc(C2(c3ccc(OC)cc3)NC(=O)N(CC(=O)Nc3ccc(C(=O)N(C)C)cc3)C2=O)cc1	-8.7	1.5	14.5	/	/
C[C@H](CO)N1C[C@H](C)[C@H](CN(C)C(=O)Nc2ccc(C(F)(F)F)cc2)Oc2c(NC(=O)Nc3ccc4c(c3)OCO4)cccc2C1=O	/	-0.1	/	/	/
Cc1ccc(C(=O)n2c(N)nc3ccccc32)cc1	24.9*	-0.5	9.5	-3.5	2.6

Compound activity as filed in PubChem.
